Results as given in the supplement of paper PMC10646978.
± gives the standard deviation.

How the values were obtained:
Settings in all cases: modulator concentration 10 µM
[1] = tested on: RAW-Dual (murine macrophage reporter line); test: NF-kB reporter (SEAP) activity fold change vs agonist alone; higher = enhanced NF-kB activity
Method in brief: (§1)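 RAW-Dual murine macrophage reporter cells were plated at 50 000 per well in 384-well plates, pin-transferred compound to 10 μM final, and pre-incubated for 1 hour at 37 °C before a PRR agonist was added and the cells incubated overnight. NF-κB activity was read from supernatant SEAP with QUANTI-Blue at 620 nm absorbance, and IRF activity from Lucia luciferase with QUANTI-Luc by luminescence. Each signal was expressed as fold change by dividing by the mean agonist-only control on the same plate. Two replicate plates were averaged, with errors obtained by propagation.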

[2] = tested on: RAW-Dual (murine macrophage reporter line); test: IRF reporter (Lucia luciferase) activity fold change vs agonist alone; higher = enhanced IRF activity
Method in brief: as §1

[3] = tested on: RAW-Dual (murine macrophage reporter line); test: viability score (confluency relative to resting cells, overnight) (fraction); higher = more viable, active = viable (0.7 or more)
Method in brief: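 RAW-Dual macrophages in 384-well plates were incubated overnight with compound, final concentration 10 μM. Confluency images from IncuCyte were processed in IncuCyte software into two masks covering all imaged wells. The viability score is each well's confluency relative to resting cells, and a compound met the cutoff when both masks exceeded 70% of resting cells.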

[4] = agonist: CpG ODN 1826 0.5 ug/mL

SMILES	NF-kB reporter [1, 4]	NF-kB reporter ([1]; agonist: LPS 0.1 ug/mL)	NF-kB reporter ([1]; agonist: MPLA […])	IRF reporter ([2]; agonist: 3'3'-cGAMP 10 ug/mL)	IRF reporter ([2]; agonist: LPS 0.1 ug/mL)	IRF reporter ([2]; agonist: MPLA […])	viability score [3]
O=C(Nc1ccc([N+](=O)[O-])cc1Br)C1CC12CCC2 (centres undefined)	0.957 ± 0.074	0.83 ± 0.068	1.05 ± 0.13	1.03 ± 0.049	1.39 ± 0.27	1.55 ± 0.38	1.02 (active)
O=C(NCC(O)Cn1ccccc1=O)c1ccc(Cl)s1 (centres undefined)	0.94 ± 0.1	0.869 ± 0.087	1.01 ± 0.087	1.02 ± 0.047	1.41 ± 0.09	1.46 ± 0.12	1 (active)
COc1ccc2c(c1)c(CC(=O)OCC(=O)O)c(C)n2C(=O)c1ccc(Cl)cc1	0.844 ± 0.16	1.06 ± 0.33	0.835 ± 0.053	0.938 ± 0.029	1.15 ± 0.25	1.07 ± 0.11	0.985 (active)
Cc1ccc2nc(C)c(NC(=O)c3ccc4ccccc4n3)c(=O)n2c1	0.787 ± 0.25	1.03 ± 0.14	0.823 ± 0.091	0.793 ± 0.04	1.02 ± 0.061	1.1 ± 0.23	0.994 (active)
CN(C)C(CNC(=O)NCc1ccc(F)cc1)c1ccc2c(c1)CCO2 (centres undefined)	0.838 ± 0.048	1.09 ± 0.092	1.04 ± 0.055	1.12 ± 0.064	1 ± 0.062	0.804 ± 0.12	0.994 (active)
CCOC(=O)C(CCc1ccccc1)NC(C)C(=O)N1Cc2ccccc2CC1C(=O)O.Cl (centres undefined)	1.27 ± 0.31	1.05 ± 0.057	0.977 ± 0.072	0.955 ± 0.046	1.22 ± 0.14	1.3 ± 0.13	0.997 (active)
Cl.O=C1CN2Cc3c(ccc(Cl)c3Cl)NC2=N1	0.954 ± 0.13	0.963 ± 0.17	0.96 ± 0.077	0.959 ± 0.051	1.24 ± 0.29	0.993 ± 0.2	1.01 (active)
COc1ccc(CNc2oc(-c3ccc(COc4ccccc4C)o3)nc2C#N)cc1	1.48 ± 0.11	1.31 ± 0.074	2.3 ± 0.054	1.3 ± 0.073	0.887 ± 0.1	1.34 ± 0.32	0.934 (active)
O=C(Cc1ccc([N+](=O)[O-])cc1)NN=Cc1cccnc1	1.05 ± 0.083	1.02 ± 0.074	0.972 ± 0.041	0.86 ± 0.066	1.09 ± 0.053	1.03 ± 0.14	1 (active)
CCOC(=O)C1C(=O)NC(SCC(N)=O)=C(C#N)C1c1ccccc1OCC (centres undefined)	0.936 ± 0.052	0.994 ± 0.063	0.926 ± 0.07	1 ± 0.072	1.25 ± 0.083	1.03 ± 0.098	1 (active)
CS(=O)(=O)O.Cc1ccc(NC(=O)c2ccc(CN3CCN(C)CC3)cc2)cc1Nc1nccc(-c2cccnc2)n1	0.119 ± 0.03	1.27 ± 0.28	1.89 ± 0.17	0.201 ± 0.0064	0.97 ± 0.18	1.75 ± 0.3	0.957 (active)
COC(=O)C1=CN(CC2CCCO2)C=C(C(=O)OC)C1c1ccsc1 (centres undefined)	0.898 ± 0.087	0.845 ± 0.057	1.12 ± 0.13	0.895 ± 0.041	1.41 ± 0.082	1.43 ± 0.18	1.01 (active)
COC(=O)C1=C(C)NC(C)=C(C(=O)OC)C1c1ccccc1[N+](=O)[O-]	1.27 ± 0.1	1.33 ± 0.073	1.82 ± 0.17	0.374 ± 0.017	0.585 ± 0.035	0.414 ± 0.038	0.907 (active)
O=C(CN1CCN(c2ccccc2F)C1=O)N1CCCC(Oc2cnccn2)C1 (centres undefined)	0.831 ± 0.039	0.931 ± 0.075	1.08 ± 0.062	1.02 ± 0.053	1.26 ± 0.27	1.37 ± 0.47	0.965 (active)
C=CC(C)(O)CCC=C(C)C (centres undefined)	0.988 ± 0.085	0.841 ± 0.062	0.999 ± 0.11	1.01 ± 0.038	1.22 ± 0.16	1.34 ± 0.28	1.03 (active)
Cl.O=C1c2cccc3c2C(CCC3)CN1C1CN2CCC1CC2 (centres undefined)	0.77 ± 0.21	0.704 ± 0.044	0.825 ± 0.058	0.557 ± 0.035	0.718 ± 0.086	0.924 ± 0.14	0.987 (active)
O=C(NN=Cc1ccc([N+](=O)[O-])s1)c1ccc(Br)cc1	0.968 ± 0.083	0.858 ± 0.082	0.96 ± 0.09	0.395 ± 0.068	1.18 ± 0.2	1.14 ± 0.28	0.996 (active)
c1ccc(-c2ccc(C(c3ccccc3)n3ccnc3)cc2)cc1 (centres undefined)	0.825 ± 0.097	0.893 ± 0.083	1.22 ± 0.12	0.966 ± 0.044	1.31 ± 0.076	1.41 ± 0.15	1 (active)
CN1CCN(CC(O)Cn2c3ccccc3c3ccccc32)CC1.O=C(O)C(=O)O (centres undefined)	0.964 ± 0.074	0.946 ± 0.1	0.983 ± 0.093	0.609 ± 0.02	1.39 ± 0.19	1.45 ± 0.23	1.01 (active)
COc1cc(-c2nnc(SCc3ccc([N+](=O)[O-])cc3)n2-c2ccccc2)cc(OC)c1OC	0.986 ± 0.095	0.942 ± 0.053	0.994 ± 0.074	1.07 ± 0.067	1.37 ± 0.2	0.969 ± 0.06	1.01 (active)
CN1CC(O)C2=C/C(=N/NC(N)=O)C(=O)C=C21 (centres undefined)	0.855 ± 0.048	1 ± 0.084	0.927 ± 0.065	0.99 ± 0.046	1.09 ± 0.18	1.24 ± 0.44	0.665 (inactive)
CC1=NN(c2ccc(Cl)cc2)C(=O)C1=Cc1c(C)nn(-c2ccc(C)cc2C)c1O	1.01 ± 0.13	0.866 ± 0.097	0.944 ± 0.051	0.891 ± 0.031	1.06 ± 0.085	1.15 ± 0.17	0.998 (active)
O=S(=O)(c1ccc(Cl)cc1)N1CCN(C2CC3CCC2C3)CC1 (centres undefined)	0.926 ± 0.062	0.994 ± 0.061	0.972 ± 0.068	1.02 ± 0.037	1.42 ± 0.14	1.24 ± 0.13	0.984 (active)
Cc1cccc(Cn2cc(C=C3SC(=S)NC3=O)c3ccccc32)c1	0.681 ± 0.067	0.893 ± 0.043	1 ± 0.088	0.844 ± 0.045	0.955 ± 0.1	1.09 ± 0.17	1.02 (active)
COc1ccc(-c2noc(-c3ccc(=O)n(Cc4ncc(C)c(OC)c4C)c3)n2)cc1F	0.91 ± 0.058	0.944 ± 0.083	1.06 ± 0.073	0.961 ± 0.044	1.17 ± 0.24	1.31 ± 0.51	0.956 (active)
O=S(=O)(Nc1nc2ccccc2nc1Nc1ccc2c(c1)OCCO2)c1cccs1	0.985 ± 0.078	1.02 ± 0.065	1.13 ± 0.1	0.85 ± 0.028	1.29 ± 0.2	1.05 ± 0.098	0.99 (active)
CC(C)NCC(O)c1ccc(NS(C)(=O)=O)cc1.Cl (centres undefined)	0.99 ± 0.098	1.02 ± 0.057	1 ± 0.043	1.01 ± 0.056	0.978 ± 0.082	0.99 ± 0.09	1 (active)
